# The supplement of paper PMC12636033
# ± gives the standard deviation of the averaged measurements. Whole data set: some 33,000 sequences, median “E-score (rank enrichment, -0.5 to 0.5)” near -0.0043, cut for the highest 2% near 0.24. This is one part of a sample in which the highest values are shown more often than they occur.
# Test system: 2Sp-muMax20 (muMax20 with two 2,6-bis(methyl)pyridine Cys staples)
# Assay: PBM 8-mer E-score (E-score (rank enrichment, -0.5 to 0.5)); higher = stronger preferential binding
# Method: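 Protein binding microarray (universal PBM chip covering all 10-mers in fixed probe flanks) with chemically synthesized human Max(13-93) bHLH-LZ analogs (not full-length Max) bearing noncanonical residues (hArg, Tha, Aib, Nle at 65) and aromatic Cys staples. Read-out per 8-mer (and its reverse complement): E-score (rank-based enrichment, -0.5 to 0.5) and Z-score of median probe intensity.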
row,Sequence,PBM 8-mer E-score
1,AAATACGT,0.112 ± 0.06
2,TAGACATA,0.0769 ± 0.014
3,CACCCTCG,0.07079 ± 0.00033
4,CCCGTGTC,-0.204 ± 0.024
5,GATGCTGA,-0.077 ± 0.021
6,GACTAGAA,0.177 ± 0.023
7,ACTGACTA,-0.00544 ± 0.014
8,CGCCTAGA,-0.246 ± 0.079
9,ATCGAAGC,-0.0587 ± 0.14
10,AACGTGCC,0.0275 ± 0.036
11,CTTACCAC,0.0166 ± 0.11
12,TAATATTA,0.343 ± 0.044
13,ATATTAGG,0.297 ± 0.029
14,ATGATATG,0.199 ± 0.075
15,GTCCTGCA,-0.0516 ± 0.027
16,CATGATTA,0.24 ± 0.025
17,GCACGTAC,0.0252 ± 0.017
18,GCATGCGC,0.164 ± 0.06
19,GTATTGGA,0.0561 ± 0.061
20,CCCGCACA,-0.141 ± 0.011
21,AATATATA,0.186 ± 0.0061
22,ACGCGTGA,0.25 ± 0.0042
23,CATATACG,0.0657 ± 0.013
24,CATGTTGC,0.1 ± 0.094
25,CTATAAAA,-0.0627 ± 0.04

row,Sequence,PBM 8-mer E-score
1,GAGCCAGA,-0.216 ± 0.14
2,AATGTAAA,0.311 ± 0.014
3,AGATGTTG,-0.146 ± 0.015
4,ACGTGGTG,0.236 ± 0.017
5,AACACGTA,0.0789 ± 0.055
6,CCTAGTAG,0.00183 ± 0.043
7,GTGCATTA,0.156 ± 0.042
8,CCCCTTTA,0.1759 ± 0.0016
9,GTATGTAA,0.236 ± 0.055
10,TATAGAGA,-0.0265 ± 0.04
11,CGACATCG,-0.164 ± 0.033
12,AGGAGTTA,0.109 ± 0.0086
13,GTAATTAC,0.177 ± 0.0081
14,CACGCGGG,0.187 ± 0.091
15,CCGCCGCC,-0.00332 ± 0.019
16,CCCAACCC,0.204 ± 0.019
17,CTATATCC,0.169 ± 0.018
18,AACATAAC,0.278 ± 0.052
19,CAAAAGTG,0.11 ± 0.016
20,CCCCCGCC,-0.0595 ± 0.056
21,AATAGGTA,0.198 ± 0.0069
22,ATATCCTA,0.0987 ± 0.0053
23,AGCTTATA,0.249 ± 0.15
24,CTCTTAGA,-0.116 ± 0.051
25,GTATTAGA,0.182 ± 0.073

row,Sequence,PBM 8-mer E-score
1,ATTAGTCC,0.0528 ± 0.12
2,CACGACGG,0.0169 ± 0.013
3,CCCCCCTA,-0.112 ± 0.073
4,AGTTCACA,0.0105 ± 0.0032
5,AAACGGTG,-0.0442 ± 0.0089
6,CGGCCAGC,-0.103 ± 0.0057
7,AGATGTGA,0.199 ± 0.019
8,CATGGCCA,0.0303 ± 0.016
9,CTCGCCGC,-0.0225 ± 0.15
10,AACTACTA,0.144 ± 0.025
11,TAATGACA,0.25862 ± 7.8e-05
12,CGCCCCCA,-0.198 ± 0.069
13,ACGTGCCG,0.0769 ± 0.0064
14,TCAGGGGA,0.143 ± 0.019
15,AACATGCG,0.253 ± 0.035
16,ATCAAGCA,-0.065 ± 0.053
17,ACGGGTGA,-0.227 ± 0.052
18,ATTTCAGA,0.0234 ± 0.035
19,CCACCCCC,-0.0899 ± 0.002
20,AACGTGCG,0.129 ± 0.11
21,ACTAAATA,0.249 ± 0.018
22,CTTATAAC,0.0403 ± 0.076
23,ACCCTCCC,0.26 ± 0.043
24,CGTGTGTA,0.239 ± 0.011
25,GACGAGCA,0.0874 ± 0.014

row,Sequence,PBM 8-mer E-score
1,CCACACTC,0.00608 ± 0.081
2,GGGTGGGA,0.297 ± 0.0041
3,AATCACGC,0.193 ± 0.015
4,CGATATAG,0.116 ± 0.068
5,CATTGATA,0.179 ± 0.1
6,CATGTACG,0.2899 ± 0.0015
7,ACATAGTA,0.118 ± 0.076
8,TTATATAA,0.282 ± 0.044
9,AATGCTGA,0.11 ± 0.11
10,GGGTGAAC,-0.0445 ± 0.0025
11,TGTACAAA,0.244 ± 0.054
12,CTCCATAA,0.0393 ± 0.028
13,ACGCTACA,0.161 ± 0.04
14,CAAAAGGC,0.0445 ± 0.053
15,GCATGTTA,0.252 ± 0.095
16,ACGTTGAA,0.123 ± 0.036
17,CACGTGGA,0.398 ± 0.033
18,CATGCGAG,0.165 ± 0.062
19,AGCCACGG,-0.2315 ± 0.00033
20,AAAAAGCA,0.206 ± 0.014
21,CGTCCCAG,-0.132 ± 0.0026
22,CCACGTCC,-0.117 ± 0.06
23,TGCCCAAA,-0.0856 ± 0.086
24,AATAATCA,0.0327 ± 0.025
25,GCCACCCA,-0.126 ± 0.068

row,Sequence,PBM 8-mer E-score
1,ATCTACTG,0.0117 ± 0.033
2,CAAAATTA,0.15 ± 0.063
3,AGCACCGC,-0.216 ± 0.056
4,TAAACGAA,0.143 ± 0.00096
5,ATAAATTA,0.303 ± 0.049
6,TAATTATA,0.245 ± 0.027
7,ATACATAT,0.258 ± 0.0069
8,CATGAACA,-0.0306 ± 0.058
9,CTGTATTA,0.141 ± 0.0065
10,TCCACCCA,0.00246 ± 0.039
11,AGCACATA,0.0303 ± 0.1
12,CCATGTAG,0.148 ± 0.0044
13,TTATAAAA,0.272 ± 0.021
14,AACCATTG,-0.145 ± 0.014
15,AGACACAC,0.158 ± 0.0089
16,ATTCGTCA,0.0337 ± 0.012
17,AAAGCTGA,0.285 ± 0.0073
18,GTTATAAC,0.16 ± 0.047
19,GTACCCGA,-0.187 ± 0.12
20,CAATATTA,0.19 ± 0.058
21,AAAATGAA,0.135 ± 0.0098
22,GGAATACC,-0.138 ± 0.015
23,AAAATTAA,0.126 ± 0.057
24,GATAGCAC,0.151 ± 0.043
25,AAAATCAC,0.28 ± 0.0095

row,Sequence,PBM 8-mer E-score
1,AAGCATGA,0.0552 ± 0.075
2,ACCTGGTA,-0.129 ± 0.0054
3,AACTGATG,-0.0947 ± 0.093
4,ATACATTC,0.2884 ± 0.0017
5,AATGATAG,0.176 ± 0.039
6,CACCAACA,0.106 ± 0.0083
7,ACACGCGG,0.181 ± 0.012
8,GAAATCAA,0.0712 ± 0.019
9,GCACGTGC,0.472 ± 0.0076
10,TTCGGCAA,0.0437 ± 0.12
11,ATTTATGA,0.149 ± 0.03
12,CACGGATC,-0.305 ± 0.0061
13,AAAAGCTA,0.141 ± 0.049
14,AGCATTAT,0.266 ± 0.05
15,AGTGCCCG,-0.183 ± 0.011
16,CCTGGAGA,-0.136 ± 0.09
17,AGGACAAT,0.0666 ± 0.068
18,AGACCGCG,0.0661 ± 0.0043
19,ACACGTAC,-0.0036 ± 0.092
20,AAAGGCCC,-0.012 ± 0.043
21,CATAATCA,0.122 ± 0.058
22,AATGTTGA,-0.0129 ± 0.047
23,CAAAGAGG,0.00199 ± 0.021
24,ATTTCGTG,0.166 ± 0.031
25,TCATGCAA,0.219 ± 0.014

row,Sequence,PBM 8-mer E-score
1,CATAATAA,0.0619 ± 0.015
2,CTATAGTC,0.0602 ± 0.045
3,AAGGCTAA,0.0957 ± 0.095
4,AAACTCGT,-0.0113 ± 0.038
5,AGTGGTAA,0.0408 ± 0.025
6,GTCCAAAA,-0.0163 ± 0.058
7,CACGCGCA,0.0178 ± 0.093
8,ATTGGGGG,-0.0095 ± 0.0052
9,ACCTCCAG,-0.161 ± 0.079
10,CAACCCCA,0.264 ± 0.035
11,CCTGATTA,0.0465 ± 0.018
12,GGGGTGAC,0.0455 ± 0.096
13,CTGCAATA,0.0295 ± 0.0051
14,AGCATTAC,-0.0132 ± 0.0023
15,ATCGAAGG,-0.0475 ± 0.11
16,ACTACACA,0.317 ± 0.02
17,CACCGATA,-0.0537 ± 0.018
18,CCTATAAA,-0.143 ± 0.042
19,AACATGTA,0.2242 ± 0.0011
20,GGGGGAAA,-0.0158 ± 0.089
21,ATAACATC,0.236 ± 0.034
22,CCTAGTTA,0.0579 ± 0.045
23,TCGCCCCA,0.246 ± 0.013
